# Experimental data reported in PubChem BioAssay (NCI).
# Compounds without any hit were thinned out: in the full panel of roughly 83,000, 20% have a hit.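 Cell lines were cultured in 96-well plates, exposed to a single compound concentration, and assessed for percent growth 48 hours later.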 Unmarked numbers belong to inactive results. Calls of active or inactive are those of the source. Rule for the calls: active = growth percent below 10; inactive = the rest.
# How the values were obtained:
# Experiment in all cases: NCI-60 one-dose screen, 48 h (100 = growth as untreated, 0 = no growth, -100 = all killed)
# DU-145 prostate = settings: 10 µM unless noted
# MALME-3M melanoma = settings: 10 µM unless noted
# MDA-MB-231 breast = settings: 10 µM unless noted
# RXF 393 renal = settings: 10 µM unless noted
# SF-268 CNS = settings: 10 µM unless noted
# SF-295 CNS = settings: 10 µM unless noted
# SF-539 CNS = settings: 10 µM unless noted
# UACC-257 melanoma = settings: 10 µM unless noted
# M14 melanoma = settings: 10 µM unless noted
# HCT-15 colon = settings: 10 µM unless noted
# SNB-75 CNS = settings: 10 µM
# SNB-19 CNS = settings: 10 µM unless noted
# U251 CNS = settings: 10 µM unless noted
# PC-3 prostate = settings: 10 µM unless noted
# SK-MEL-5 melanoma = settings: 10 µM unless noted
# UACC-62 melanoma = settings: 10 µM unless noted
# LOX IMVI melanoma = settings: 10 µM unless noted
# SK-MEL-28 melanoma = settings: 10 µM unless noted
# K-562 leukemia = settings: 10 µM unless noted
# HT29 colon = settings: 10 µM unless noted
SMILES,growth (DU-145 prostate) [%],growth (MALME-3M melanoma),growth (MDA-MB-231 breast),growth (RXF 393 renal),growth (SF-268 CNS),growth (SF-295 CNS),growth (SF-539 CNS),growth (UACC-257 melanoma),growth (M14 melanoma),growth (HCT-15 colon),growth (SNB-75 CNS),growth (SNB-19 CNS),growth (U251 CNS) [%],growth (PC-3 prostate),growth (SK-MEL-5 melanoma),growth (UACC-62 melanoma),growth (LOX IMVI melanoma),growth (SK-MEL-28 melanoma),growth (K-562 leukemia),growth (HT29 colon)
O=C(O)Cc1cccc(=O)c(O)c1C(=O)O,117,92.5%,110%,112%,107%,117%,110%,103%,102%,106%,107%,105%,109,95.7%,108%,100%,101%,110%,,
CCc1cnc(=S)n(-c2ccccc2)c1,104,,107%,129%,100%,,101%,120%,106%,103%,117%,107%,117,98.7%,117%,109%,95.4%,114%,117%,
O=C(CSc1nc2ccccc2[nH]1)Nc1ccc(-c2nc3ccccc3s2)c(Cl)c1,,2.26% (active),-36.8% (active),21.8%,,3.63% (active),-88.6% (active),16%,-58.1% (active),,-28.5% (active),65%,,,23.4%,49.3%,,0.271% (active),20.4%,14.7%
CN1C=CN(Cc2ccc(-c3ccccn3)nc2)[CH-]1.CN1C=CN(Cc2ccc(-c3ccccn3)nc2)[CH-]1.[Au+3],,21.5%,28.1%,19.5%,44.1%,17.3%,17.4%,2.13% (active),35.6%,68.5%,72.6%,62.6%,38.6,20.3%,37.8%,30.7%,32.4%,50.7%,21.9%,
Cc1ccc(NS(=O)(=O)c2cc(C)ccc2C)cc1,57.9,54.1%,57.4%,47.6%,53.7%,30.7%,45.4%,73%,8.87% (active),32.9%,,53.1%,36.8,57.6%,30.3%,40%,41%,61.5%,,10.8%
Cc1ccc(CSC(=N)N)cc1C,108,111%,99.2%,103%,104%,111%,114%,119%,105%,116%,,98.7%,111,,,97.8%,91.9%,111%,,104%
O=[N+]([O-])c1ccc(/C=C/C2(CCl)OCCO2)cc1,114,,114%,104%,115%,,104%,93.6%,95.2%,109%,,95.6%,97.3,96.4%,,89.8%,80.6%,112%,65.7%,92.5%
CN(C)CC(C(=O)c1ccccc1)c1ccccc1 (stereo not given),14.7,57.7%,80%,54.8%,5.71% (active),93.1%,33.7%,32.7%,-1.12% (active),-37.7% (active),,84.4%,59.8,38.3%,64.2%,34.8%,3.08% (active),61%,,-17.4% (active)
C=C[C@@H]1C[C@H](O)Cc2ccccc2N1,115,113%,101%,120%,107%,109%,101%,104%,108%,103%,102%,108%,99.1,106%,110%,102%,104%,112%,,
O=C(CSC1CCc2ccccc21)N/N=C/c1ccccc1O (stereo not given),52.8,53.3%,45.2%,75.1%,39.5%,,54.7%,,47.4%,33.6%,71.7%,60.5%,48.7,50.6%,47.7%,36.4%,40.4%,57.2%,,
CC(O)CN1CCCCC1 (stereo not given),117,112%,105%,108%,101%,104%,111%,104%,105%,107%,,100%,99.6,102%,105%,101%,101%,109%,,92.3%
C=C(C)[C@@H]1C[C@@H]2Cc3cc(F)ccc3N1O2,114,83%,99.8%,108%,101%,106%,95.6%,99.1%,95.5%,92.9%,95.9%,105%,89.5,95%,95.3%,95%,94.6%,107%,,
Cc1ccc2ccccc2c1C[n+]1ccccc1,117,108%,77.8%,105%,106%,101%,105%,113%,111%,107%,,101%,83.6,83.4%,110%,99.8%,94.5%,110%,,92%
Cc1c(C(N)=O)sc2c1c(=O)n(Cc1ccccc1)c1nnc(Nc3ccccc3)n21,89.3,110%,105%,113%,101%,104%,100%,92.3%,101%,96.1%,,101%,97.2,96.9%,105%,92.5%,93.5%,109%,,94.3%
O=S(=O)(c1ccc(OCCO)cc1)c1ccc(OCCO)cc1,,98.6%,112%,119%,122%,118%,110%,85.7%,102%,99%,,108%,93.2,85%,89.7%,101%,105%,79%,101%,97.6%
CCN(CC)c1ccc(C(=N)c2ccc(N(CC)CC)cc2)cc1,,-32.6% (active),-63.3% (active),-31.5% (active),,-54.7% (active),-68.7% (active),-39.6% (active),-93.1% (active),,-34.3% (active),4.23% (active),,3.06% (active),-100% (active),-64.6% (active),,-39.9% (active),-4.1% (active),-10.5% (active)
COc1ccc(/C(C#N)=C/c2cc(OC)c(OC)c(OC)c2)cc1,82.7,,58.1%,56.7%,61.9%,,23.1%,52.8%,17.2%,,,66.3%,34.4,43.1%,14.8%,39%,50.3%,52.1%,19%,9.49% (active)
